Reference: the supplement of paper PMC3334620
Over roughly 33,000 sequences, “E-score (-0.5 to 0.5)” has its median near -0.056; the highest 2% begin near 0.38. Only a selection was taken, and the highest values are over-represented in it overall.

What follows are sequences tested against Stb4 (UniProt P50104) (assay: PBM E-score (8-mer binding enrichment) (E-score (-0.5 to 0.5)); higher = stronger / more preferred TF binding). Conditions: protein concentration: 200 nM; construct: GST-DNA-binding domain.
Description: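 Universal 'all 10-mer' protein binding microarrays (Agilent AMADID 015681) probed with GST-tagged S. cerevisiae TFs (full-length or DBD) made by in vitro transcription/translation (PURExpress), about 100-200 nM. Bound TF was detected with fluorescent anti-GST. Each ungapped 8-mer (which stands for itself and its reverse complement) is scored by the PBM enrichment score (E-score), a modified Wilcoxon-Mann-Whitney statistic from -0.5 to +0.5, computed with the Universal PBM Analysis Suite. Scale: above 0.35 generally sequence-specific binding.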

Chain of UniProt P50104 (P50104 whole entry, the tested form may be a part): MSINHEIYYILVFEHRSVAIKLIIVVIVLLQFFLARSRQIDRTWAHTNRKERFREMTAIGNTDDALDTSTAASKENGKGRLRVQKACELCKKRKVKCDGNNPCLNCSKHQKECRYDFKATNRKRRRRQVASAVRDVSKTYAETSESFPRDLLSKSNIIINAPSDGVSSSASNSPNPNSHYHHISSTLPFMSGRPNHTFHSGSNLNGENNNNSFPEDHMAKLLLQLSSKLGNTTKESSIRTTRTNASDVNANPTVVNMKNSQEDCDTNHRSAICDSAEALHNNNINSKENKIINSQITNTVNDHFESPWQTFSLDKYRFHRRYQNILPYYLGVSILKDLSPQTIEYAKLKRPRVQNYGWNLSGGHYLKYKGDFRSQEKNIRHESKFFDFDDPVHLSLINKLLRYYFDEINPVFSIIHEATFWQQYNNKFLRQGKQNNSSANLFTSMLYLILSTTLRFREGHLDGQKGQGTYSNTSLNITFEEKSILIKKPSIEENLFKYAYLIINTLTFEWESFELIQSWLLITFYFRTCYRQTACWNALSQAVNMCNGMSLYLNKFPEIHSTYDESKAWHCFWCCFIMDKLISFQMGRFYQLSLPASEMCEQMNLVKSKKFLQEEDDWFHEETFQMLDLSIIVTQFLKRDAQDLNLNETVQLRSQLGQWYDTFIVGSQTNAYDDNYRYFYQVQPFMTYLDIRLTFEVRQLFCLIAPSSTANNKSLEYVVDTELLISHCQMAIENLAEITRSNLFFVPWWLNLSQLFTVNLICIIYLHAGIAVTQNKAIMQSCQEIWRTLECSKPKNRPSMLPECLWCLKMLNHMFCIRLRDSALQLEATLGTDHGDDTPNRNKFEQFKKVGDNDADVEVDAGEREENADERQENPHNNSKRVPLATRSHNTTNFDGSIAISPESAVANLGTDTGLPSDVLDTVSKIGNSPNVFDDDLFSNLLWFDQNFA

Compared with ATGCGAAT, ATCCGAAT is higher in “PBM E-score” value: 0.0493 for the first, 0.48 for the second.

Compared with CACCGAAG, CTCCGAAG is higher in “PBM E-score” value: 0.228 for the first, 0.413 for the second.

Compared with ATCCGAAA, CCTATTCA is lower in “PBM E-score” value: 0.48 for the first, -0.0251 for the second.

Compared with CGCGCCTA, CACTGGTA is lower in “PBM E-score” value: 0.0819 for the first, -0.276 for the second.

First: GAGTCCCA
Second: TGACTCAA
The “PBM E-score” value of the first is higher: 0.116 for the first, -0.149 for the second.

Going from CGTTCTCC to CAGTTCCG, the “PBM E-score” value rises from -0.0997 to 0.364.

Compared with AGGTTCGC, ACGTTCCG is higher in “PBM E-score” value: 0.0812 for the first, 0.398 for the second.

Compared with AAGTTCCG, AAGTTCCT is lower in “PBM E-score” value: 0.434 for the first, -0.00611 for the second.

Going from AGGTTCGG to AGGTTCGA, the “PBM E-score” value falls from 0.403 to -0.0841.

First: ACGTTCCT
Second: ACGTTCCA
The “PBM E-score” value of the first is lower: -0.168 for the first, -0.0774 for the second.

Compared with AGGTTCCG, AGGTTCCC is lower in “PBM E-score” value: 0.383 for the first, -0.0987 for the second.

Compared with AGGTTCCA, CATAACCC is higher in “PBM E-score” value: 0.0324 for the first, 0.051 for the second.

First: AGGTGGGG
Second: GCAAAAAC
The “PBM E-score” value of the first is lower: -0.0596 for the first, -0.0252 for the second.

First: CACAGCTC
Second: GCACCATA
The “PBM E-score” value of the first is lower: -0.18 for the first, -0.021 for the second.

First: CAGAACTA
Second: CGGCGATA
The “PBM E-score” value of the first is lower: -0.0215 for the first, 0.277 for the second.

Going from CGTAGGGC to ACATTTCC, the “PBM E-score” value rises from -0.195 to 0.141.

Compared with CGCACCGC, CCGTTCCA is higher in “PBM E-score” value: -0.00306 for the first, 0.183 for the second.

Compared with ATGTTCCG, CCGTTCCG is lower in “PBM E-score” value: 0.448 for the first, 0.431 for the second.

First: CCGTTCCC
Second: ATGTTCGG
The “PBM E-score” value of the first is lower: 0.273 for the first, 0.392 for the second.

First: ATGTTCCA
Second: ATGTTCGA
The “PBM E-score” value of the first is higher: -0.0991 for the first, -0.112 for the second.

Going from ATGTTCCC to ATGTTCGC, the “PBM E-score” value falls from 0.153 to -0.118.

Going from AAAACCCA to CCTGGCAG, the “PBM E-score” value falls from -0.0723 to -0.289.

Compared with CTTTGAGC, GAACCACC is higher in “PBM E-score” value: -0.151 for the first, 0.218 for the second.

First: CGGTGGTA
Second: TACCAAAA
The “PBM E-score” value of the first is higher: 0.0785 for the first, -0.12 for the second.

First: AAATTGTG
Second: GTGATCTA
The “PBM E-score” value of the first is lower: -0.295 for the first, -0.0262 for the second.

Going from ATCCCTTC to GCGATTGA, the “PBM E-score” value rises from -0.183 to -0.113.

First: TAGCCGGA
Second: AAGCCGCA
The “PBM E-score” value of the first is higher: 0.384 for the first, 0.167 for the second.

Going from AAGCCGGA to CAGCCAAA, the “PBM E-score” value falls from 0.355 to -0.0614.

Going from AAGCCAAA to CAGCCGAA, the “PBM E-score” value rises from -0.0671 to 0.392.

First: AAGCCGAG
Second: AAGCCGAC
The “PBM E-score” value of the first is higher: 0.401 for the first, 0.26 for the second.

Compared with AAGCCGAT, AAGCCGAA is higher in “PBM E-score” value: 0.299 for the first, 0.407 for the second.

Going from CAGCCGAC to GAGCCGGA, the “PBM E-score” value rises from 0.311 to 0.348.

Compared with CTAGCCAC, AACTTGGG is higher in “PBM E-score” value: -0.287 for the first, 0.0814 for the second.

Going from AGAGCCTG to TAAGTTGA, the “PBM E-score” value rises from -0.237 to -0.103.

Going from GGATCACA to TAGTGAAA, the “PBM E-score” value falls from 0.228 to -0.178.

First: CGATACTC
Second: AGGGCCAT
The “PBM E-score” value of the first is higher: 0.065 for the first, -0.253 for the second.

Going from GAGCCGCA to GAGCCGAA, the “PBM E-score” value rises from 0.0237 to 0.423.

Compared with TGGCCGAA, TAGCCGAA is higher in “PBM E-score” value: 0.251 for the first, 0.446 for the second.

Compared with CAGCCGCG, GAGCCGAC is higher in “PBM E-score” value: 0.151 for the first, 0.296 for the second.

First: CAGCCGAG
Second: TAGCCAAA
The “PBM E-score” value of the first is higher: 0.409 for the first, 0.0424 for the second.

Compared with CAGCCGGG, AGGTCGCC is lower in “PBM E-score” value: 0.237 for the first, 0.00267 for the second.

First: AAGGGCAA
Second: CTGCTAGC
The “PBM E-score” value of the first is higher: 0.158 for the first, -0.23 for the second.

Going from TAGTTTGA to ATAACGCA, the “PBM E-score” value rises from -0.121 to -0.0729.

Going from CCGGTAGA to AGGAAACA, the “PBM E-score” value falls from 0.264 to -0.0661.

First: AGGAAACG
Second: CGGAAACC
The “PBM E-score” value of the first is lower: -0.164 for the first, 0.347 for the second.

First: CGGAAACA
Second: GGGAAACA
The “PBM E-score” value of the first is higher: 0.427 for the first, 0.175 for the second.

Going from CGGAAACG to ATCAAATG, the “PBM E-score” value falls from 0.384 to 0.129.

First: ACCTAAAG
Second: AGTGCACC
The “PBM E-score” value of the first is lower: -0.0577 for the first, 0.0754 for the second.

Going from CGTAAACA to AGGCTCGG, the “PBM E-score” value rises from 0.055 to 0.432.

Going from ACGCTCGC to ACGCTCGA, the “PBM E-score” value rises from -0.227 to -0.198.

First: ATGCTCGA
Second: AGGCTCGA
The “PBM E-score” value of the first is lower: -0.139 for the first, -0.126 for the second.

Going from ATGCTCGC to ATGCTCGG, the “PBM E-score” value rises from -0.239 to 0.404.

Compared with ACGCTCGG, AGGCTCGC is lower in “PBM E-score” value: 0.42 for the first, -0.00633 for the second.

Going from TAAATGGA to TAAAACAA, the “PBM E-score” value falls from -0.104 to -0.199.

Compared with AATGGGGC, CCTCGCGC is higher in “PBM E-score” value: -0.232 for the first, -0.0639 for the second.

First: ATCGACGC
Second: CCTAGGGC
The “PBM E-score” value of the first is higher: -0.126 for the first, -0.153 for the second.

Compared with CGTACCGA, ACTATCGG is lower in “PBM E-score” value: 0.334 for the first, 0.236 for the second.

First: CCTCCCGA
Second: GCTCCCAA
The “PBM E-score” value of the first is higher: 0.387 for the first, -0.272 for the second.

Going from GCTCCCCA to CCTCCCCA, the “PBM E-score” value rises from -0.311 to -0.0256.

First: ACTCCCGA
Second: CCTCCCGC
The “PBM E-score” value of the first is higher: 0.411 for the first, 0.133 for the second.

Compared with ACTCCCGG, ACTCCCGC is lower in “PBM E-score” value: 0.372 for the first, 0.234 for the second.

First: GCTCCCGA
Second: TTGATCAA
The “PBM E-score” value of the first is higher: 0.41 for the first, -0.205 for the second.

Compared with ACGGACGC, CCTCCGAA is higher in “PBM E-score” value: -0.0449 for the first, 0.352 for the second.

Compared with CCTCCGAG, GCTCCGAC is lower in “PBM E-score” value: 0.4 for the first, 0.238 for the second.

Going from TCTCCGAA to CCTCCGCG, the “PBM E-score” value falls from 0.384 to 0.159.

First: GCTCCGGA
Second: ACTCCGGA
The “PBM E-score” value of the first is lower: 0.346 for the first, 0.411 for the second.

Going from CCTCCGAC to ACTCCGGC, the “PBM E-score” value rises from 0.209 to 0.281.

First: TCTCCGCA
Second: TCTCCAAA
The “PBM E-score” value of the first is higher: 0.147 for the first, -0.144 for the second.

Compared with GCTCCGAA, AGGCTAGC is lower in “PBM E-score” value: 0.4 for the first, -0.217 for the second.

First: CCGGTCAC
Second: CGGTGCTA
The “PBM E-score” value of the first is higher: 0.108 for the first, 0.103 for the second.

Compared with TAAGAGAA, ACATCGAC is higher in “PBM E-score” value: -0.344 for the first, -0.0835 for the second.

First: AACAGTAG
Second: ACATTGAT
The “PBM E-score” value of the first is lower: -0.0759 for the first, 0.0749 for the second.

Going from AAAGTTAG to CAGCGGTC, the “PBM E-score” value falls from -0.00674 to -0.186.

First: ACTCCGAC
Second: ACTCCGAA
The “PBM E-score” value of the first is lower: 0.32 for the first, 0.385 for the second.

Going from ACTCCAAA to ACTCCGAG, the “PBM E-score” value rises from -0.0951 to 0.395.

First: ACTCCGTA
Second: ACTCCGAT
The “PBM E-score” value of the first is lower: 0.0548 for the first, 0.242 for the second.

Compared with CAATAGGG, CGGCCTGA is higher in “PBM E-score” value: -0.163 for the first, 0.0862 for the second.

First: CAAGCGAA
Second: TCGCGTAA
The “PBM E-score” value of the first is lower: -0.201 for the first, 0.0292 for the second.

Going from CACAACCC to GTCCATTA, the “PBM E-score” value falls from -0.0519 to -0.172.

Going from GGATCCTA to CGATCCGA, the “PBM E-score” value rises from 0.122 to 0.475.

Compared with AGATCCCG, CGATCCTA is lower in “PBM E-score” value: 0.407 for the first, -0.0737 for the second.

First: CGATCCGC
Second: GGATCCCA
The “PBM E-score” value of the first is higher: 0.325 for the first, 0.102 for the second.

Going from AGATCCGG to CGATCCCG, the “PBM E-score” value falls from 0.366 to 0.342.

Compared with GGATCCGA, AGATCCCT is lower in “PBM E-score” value: 0.459 for the first, -0.226 for the second.

First: AGATCCGC
Second: AGATCCGA
The “PBM E-score” value of the first is lower: 0.291 for the first, 0.477 for the second.

Compared with AGCGATAT, GTTCCTTA is higher in “PBM E-score” value: -0.172 for the first, 0.0117 for the second.
